Experimental data published in PubChem BioAssay (EPA / NIEHS).
“And” between values parts separate entries of the source, which are not always exact repeats. Equal values may be shown once. Records with an inconclusive call do not appear. Some structures have more than one record in an assay (separate samples or runs), and their calls can disagree. The source made the active and inactive calls. How the source made its calls, unless noted: active means hit-call score of the fitted dose curve at least 0.9, where 1 is the maximum; inactive means score below 0.9.

Experiments:
[1] = UKN2_HCS_IMR90_neural_migration: University of Konstanz (UKN) Leist Lab Neural Crest Cell Migration Assay in human induced IMR90 Pluripotent Stem Cells (UKN2) (AID 2284204); settings: actives raise or lower the signal
Method in brief: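 Stopper-exclusion migration (cMINC), human iPSC-derived neural crest cells; N2-S + EGF/FGF; compound added 24 h post-stopper removal, 24 h exposure. Readout: calcein-AM/Hoechst 30 min, HCS fluorescence imaging; bidirectional fitting, DMSO baseline.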

[2] = IUF_NPC1b_proliferation_BrdU_72hr: Leibniz Research Institute for Environmental Medicine (IUF) 72-hour Neural Progenitor Cell Bromodeoxyuridine (BrdU) Proliferation Assay (NPC1b) (AID 2284207)
Method in brief: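 Luminescent BrdU ELISA measured DNA synthesis during the last 16 h of a 72 h exposure of primary human neural progenitor spheres grown with EGF and FGF. Signal was fitted relative to DMSO controls.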

[3] = IUF_NPC1a_proliferation_area_72hr: Leibniz Research Institute for Environmental Medicine (IUF) 72-hour Neural Progenitor Cell Proliferation Area Assay (NPC1a) (AID 2284208)
Method in brief: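 Spheres of 0.3 mm are plated singly in growth-factor medium and exposed from day 0. After three days at 37C and 5% CO2, sphere area is measured by phase contrast imaging, with activity referenced to DMSO.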

[4] = IUF_NPC1_viability_72hr: Viability Assessment at 72 hours in the Leibniz Research Institute for Environmental Medicine (IUF) Neural Progenitor Cell Proliferation Assay (NPC1) (AID 2284209)
Method in brief: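 Viability was measured by resazurin-to-resorufin fluorescence (alamar blue) after 72 h of continuous exposure without compound renewal. Each well held one hNPC sphere (gestational week 16-19 fetal cortex, 0.25-0.35 mm) cultured in EGF/FGF proliferation medium at 37C and pH 7.2-7.6.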

[5] = CCTE_Mundy_HCI_Cortical_Synap_Neur_Matur_NeuriteSpotCountPerNeuriteLength: CCTE's Synaptogenesis and Neurite Maturation Assay in rat cortical cells for Neurite Spot Count per Neurite Length, Mundy Lab (AID 2284210)
Method in brief: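 Read-out: synaptophysin puncta counted along MAP2-stained neurites, normalised to neurite length, by automated high-content imaging. Rat cortical cells; AraC DIV 5; chemical dosing DIV 7; termination DIV 12. DMSO baseline.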

[6] = CCTE_Mundy_HCI_Cortical_Synap_Neur_Matur_BPCount: CCTE's Synaptogenesis and Neurite Maturation Assay in rat cortical cells for Branch Point Count, Mundy Lab (AID 2284211)
Method in brief: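 HCI read-out of branch points from MAP2/synaptophysin/Hoechst immunofluorescence; rat cortical cultures, AraC DIV 5, dosing DIV 7, fixed DIV 12; fit in positive direction vs DMSO baseline.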

[7] = CCTE_Mundy_HCI_Cortical_NOG_NeuriteCount: CCTE's Neurite Outgrowth Assay in rat cortical cells for Neurite Count, Mundy Lab (AID 2284212);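 further: cells fixed about two days after chemical exposure began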
Method in brief: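 Rat cortical primary cells; compound added 2 h post-plating, 1/10 dilution of working solution. Anti-betaIII-tubulin/AF488 ICC; ArrayScan neurite count vs DMSO.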

[8] = CCTE_Mundy_HCI_Cortical_NOG_NeuriteLength: CCTE's Neurite Outgrowth Assay in rat cortical cells for Neurite Length, Mundy Lab (AID 2284213)
Method in brief: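 First, rat primary cortical cells were plated and, 2 h later, given test chemical as a 1/10 dilution. Finally, βIII-tubulin immunostaining enabled automated imaging of neurite length.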

[9] = CCTE_Mundy_HCI_Cortical_Synap_Neur_Matur_NeuriteLength: CCTE's Synaptogenesis and Neurite Maturation Assay in rat cortical cells for Neurite Length, Mundy Lab (AID 2284214)
Method in brief: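 Neurite length quantified by automated high-content imaging of MAP2, synaptophysin and Hoechst staining. Rat cortical cells received chemical from DIV 7 to DIV 12 […], glial growth arrested by AraC at DIV 5; DMSO baseline.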

[10] = CCTE_Mundy_HCI_Cortical_Synap_Neur_Matur_NeuriteSpotCountPerNeuron: CCTE's Synaptogenesis and Neurite Maturation Assay in rat cortical cells for Neurite Spot Count per Neuron Count, Mundy Lab (AID 2284215)
Method in brief: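 Rat cortical primary cultures; AraC DIV 5 to arrest glia; dosing + media change DIV 7; fixed DIV 12. Anti-MAP2/anti-synaptophysin, Hoechst nuclei; HCI puncta count per neuron, positive fitting direction vs DMSO.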

[11] = CCTE_Mundy_HCI_Cortical_Synap_Neur_Matur_SynapseCount: CCTE's Synaptogenesis and Neurite Maturation Assay in rat cortical cells for Synapse Count, Mundy Lab (AID 2284218)
Method in brief: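 High-content imaging of synaptophysin puncta per MAP2-positive neuron (Hoechst nuclei) in rat cortical cells exposed DIV 7–12 after glial arrest with AraC at DIV 5; decrease relative to DMSO scored.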

[12] = CCTE_Mundy_HCI_Cortical_Synap_Neur_Matur_NeuriteCount: CCTE's Synaptogenesis and Neurite Maturation Assay in rat cortical cells for Neurite Count, Mundy Lab (AID 2284222)
Method in brief: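 Rat cortical neurons, 96-well; AraC DIV 5; chemical + media change DIV 7; end DIV 12. Fix PFA/Hoechst, anti-MAP2 + anti-synaptophysin IF. HCI neurite count vs DMSO baseline.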

[13] = CCTE_Mundy_HCI_Cortical_Synap_Neur_Matur_CellBodySpotCount: CCTE's Synaptogenesis and Neurite Maturation Assay in rat cortical cells for Cell Body Spot Count, Mundy Lab (AID 2284223)
Method in brief: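 Rat cortical neurons; AraC @ DIV 5; dose + media change DIV 7; fix DIV 12; anti-MAP2/anti-synaptophysin IF, Hoechst; HCI count of soma synaptophysin puncta/neuron; DMSO = negative control.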

[14] = BSK_BT_PBMCCytotoxicity: PBMC Cytotoxicity Assessment in the BioMAP Diversity Plus: BT Assay (AID 2284225); settings: primary human B cells with PBMC;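 further: PBMC viability measured by Alamar Blue dye reduction fluorescence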
Method in brief: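 Viability by Alamar Blue reduction (6 h, ex/em 546/580 nm) after 90 h culture of SEB/TSST-1-activated PBMC (20 ng/mL each) given compound 1 h before activation. DMSO served as baseline for curve fitting.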

[15] = read-out: Secreted IgG (sIgG), gene 3500; test: BSK_BT_sIgG: BioMAP Diversity Plus: BT Assay for Secreted IgG (sIgG) Biomarker Activity (AID 2284226); settings: primary human B cells with PBMC
Method in brief: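 ELISA quantitation of secreted IgG from human B cells co-cultured with PBMC, sampled 24 h post-dosing. Values fitted relative to DMSO vehicle as baseline, positive fitting direction.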

[16] = BSK_BT_Bcell_Proliferation: Viability Assessment in the BioMAP Diversity Plus: BT Assay for B cell Proliferation (AID 2284227); settings: primary human B cells with PBMC
Method in brief: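 Human B cell/PBMC co-culture; test chemical added; 72 h; TCA fix (10%), 0.1% SRB stain, A560 for total protein as a proliferation read-out; positive-direction fit vs DMSO baseline.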

[17] = read-out: Interleukin 6 (IL6), IL6 (gene 3569); test: BSK_BT_xIL6: BioMAP Diversity Plus: BT Assay for Interleukin 6 (IL6) Biomarker Activity (AID 2284228); settings: primary human B cells with PBMC
Method in brief: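 B cells and peripheral blood mononuclear cells (human primary co-culture) were dosed with chemical, and after 24 h IL-6 released into the medium was measured by Luminex xMAP. Responses were analysed as gain of signal over DMSO control.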

[18] = UKN4_HCS_LUHMES_neurite_outgrowth: University of Konstanz (UKN) Leist Lab Neurite Outgrowth Assay in human LUHMES cells (UKN4) (AID 2284206); settings: actives raise or lower the signal
Method in brief: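 After 24 h compound treatment beginning shortly after replating of 2-day-differentiated LUHMES cells, calcein-AM and H-33342 live staining allowed high-content imaging of neurite area and viability. Fitted bidirectionally against DMSO.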

[19] = CCTE_Mundy_HCI_hNP1_Pro_ResponderAvgInten: CCTE's Proliferation Assay in human neuroprogenitor cells, Mundy Lab (AID 2284224; active means hit-call score of the fitted dose curve at least 0.9, where 1 is the maximum;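 further: human neural progenitor cells hNP1 derived from WA09 embryonic stem cells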)
Method in brief: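 Proliferation read as average intensity of BrdU-positive cells, imaged at 26.25 h post-dosing: chemical exposure started after 40–44 h culture, BrdU during final 4 h, paraformaldehyde fixation. Positive-direction fit relative to DMSO.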

[20] = TAMU_PeakParms_SingleDonor1434_Chronotropy: Texas A&M University (TAMU) 1.5-hr Human Induced Pluripotent Stem Cell (iPSC)-derived Cardiomyocytes Calcium (Ca+2) Flux Assay for Cardiotoxicity: Chronotropy (changes in peak frequency) (AID 2284217); settings: actives raise or lower the signal
Method in brief: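 Beat rate, as mean Ca2+-flux peak frequency, was read from donor 1434 iPSC cardiomyocytes 90 min after exposure to 0.2–100 uM test chemical (0.5% DMSO). Wells that stopped beating were excluded; EC05 from bidirectional DMSO-referenced fitting.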

Measured: AC50

CCCCC(CC)COC(=O)COc1ccc(Cl)cc1C (stereo not given)
active: [2] 0.0137 µM | [5] 24.2 µM | [6] 15.7 µM | [9] 14.1 µM | [10] 16.3 µM | [11] 16.4 µM | [12] 17.1 µM | [13] 25 µM
inactive: [1] | [3] | [4] | [7] | [8]

CCCCCCCC1CCCC1=O (stereo not given)
inactive: [14] | [16] | [17]
active: [15] 2.5 µM

c1ccc2scnc2c1
active: [2] 10 µM
inactive: [1] | [3] | [4] | [5] | [6] | [7] | [8] | [9] | [10] | [11] | [12] | [13]

CC(C)Cc1ccc(C(C)C(=O)O)cc1 (stereo not given)
inactive: [1] | [18] | [2] | [3] | [4] | [5] | [6] | [7] | [8] | [9] | [10] | [11] | [12] | [13] | [19] | [14] | [15] | [16] | [17]

O=S(=O)(O)C(F)(F)C(F)(F)OC(F)(F)C(F)(F)F
inactive: [14] | [15] | [16] | [17]

CCCCCCCCCC(=O)OCC
inactive: [14] | [15] | [16] | [17]

CNC(=C[N+](=O)[O-])NCCSCc1ccc(CN(C)C)o1
inactive: [20]

CC1=CC(C)C(C=O)C(C)C1 (stereo not given) (tested in a mixture with another compound)
inactive: [14] | [15] | [16] | [17]

CC=CC(=O)C1=C(C)C=CCC1(C)C
inactive: [14] | [15] | [16] | [17]

C=C(F)C(=O)OC(C(F)(F)F)C(F)(F)F
inactive: [14] | [15] | [16] | [17]

Nc1ccc(N)c([N+](=O)[O-])c1
inactive: [15] | [16] | [17]

CC(C)(C)c1cccc(O)c1
inactive: [14] | [15] | [16] | [17]

OCC(F)(OC(F)(F)C(F)(OC(F)(F)C(F)(F)C(F)(F)F)C(F)(F)F)C(F)(F)F (stereo not given)
active: [14] 2.62 µM and 5.68 µM | [15] 5.29 µM | [16] 3.33 µM
inactive: [15] | [16] | [17]

C=C(C)C(=O)OCCC(F)(F)C(F)(F)C(F)(F)C(F)(F)C(F)(F)C(F)(F)C(F)(F)C(F)(F)F
inactive: [14] | [15] | [16] | [17]

CC(=O)CCC=C(C)CCC=C(C)C
active: [15] 20 µM | [16] 31.7 µM
inactive: [14] | [17]

O=C(O)C(F)(F)C(F)(F)C(F)(F)C(F)(F)C(F)(F)C(F)(F)C(F)(F)C(F)F
active: [14] 19.8 µM | [16] 21 µM and 22.2 µM
inactive: [14] | [15] | [17]

O=S1(=O)CC(Cl)(Cl)C(Cl)(Cl)C1
active: [14] 0.874 µM | [15] 0.329 µM | [16] 0.537 µM | [17] 0.416 µM
